Consider 35 compounds from ChEMBL document CHEMBL3433997, “St. Jude Leishmania screening dataset” (2016).

What all share (assay type): functional
The target of experiment [1] is Solute carrier family 2, facilitated glucose transporter member 1 (Homo sapiens) (UniProt P11166). Kind of experiment: ST_JUDE_LEISH: Cytotoxicity at 2uM final concentration against transgenic Leishmania Mexicana promastigotes LmGLUT1 that are glucose transport deficient and complemented with the human glucose transporter GLUT1. Activity is measured by DNA content using SYBR green in vitro.
Chain of Solute carrier family 2, facilitated glucose transporter member 1 (Homo sapiens) (P11166 whole entry): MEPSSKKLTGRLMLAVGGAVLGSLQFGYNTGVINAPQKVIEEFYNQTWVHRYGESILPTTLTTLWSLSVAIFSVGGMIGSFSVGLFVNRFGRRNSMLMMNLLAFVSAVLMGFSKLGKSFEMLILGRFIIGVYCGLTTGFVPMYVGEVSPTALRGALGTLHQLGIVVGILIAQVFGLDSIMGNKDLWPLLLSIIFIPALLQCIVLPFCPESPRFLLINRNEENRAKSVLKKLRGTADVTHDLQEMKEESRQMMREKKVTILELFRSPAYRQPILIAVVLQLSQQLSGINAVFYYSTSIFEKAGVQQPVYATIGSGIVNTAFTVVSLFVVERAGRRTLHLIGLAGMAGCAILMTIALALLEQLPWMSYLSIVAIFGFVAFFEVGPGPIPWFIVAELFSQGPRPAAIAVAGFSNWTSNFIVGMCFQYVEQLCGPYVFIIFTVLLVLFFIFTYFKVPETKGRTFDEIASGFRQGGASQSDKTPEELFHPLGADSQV

Experiment [2] deals with Hexose transporter 1 (Plasmodium falciparum) (UniProt O97467). Kind of experiment: ST_JUDE_LEISH: Cytotoxicity at 2uM final concentration against transgenic Leishmania Mexicana promastigotes LmPfHT that are glucose transport deficient and complemented with the Plasmodium falciparum hexose transporter. Activity is measured by DNA content using SYBR green in vitro.
Experiment [3] addresses Glucose transporter (Leishmania mexicana) (UniProt O61059). Kind of experiment: ST_JUDE_LEISH: Cytotoxicity at 2uM final concentration against transgenic Leishmania Mexicana promastigotes LmGT2 that are glucose transport deficient and complemented with the L. Mexicana glucose transporter 2. Activity is measured by DNA content using SYBR green in vitro.

Molecules are shown by their SMILES.

Consider `COCCn1c(Sc2ccc(C#N)c([N+](=O)[O-])c2)nnc1-c1ccc(N(C)C)cc1`, for which the inhibition (commonly the change of the read-out against control, counted positive when it falls) was 13% in experiment [1], 13.5% in experiment [2] and 11.7% in experiment [3].

Take `Cc1ccc2c(N/N=C/c3ccccc3[N+](=O)[O-])cc(C)nc2c1`: the inhibition is 2.06% in experiment [1], -5.28% in experiment [2] and 1.01% in experiment [3].

For the compound `Cn1cc(C2CCN(CCCCCNC(=O)/C=C/c3ccc(Cl)c(Cl)c3)CC2)c2cc(O)ccc21`, the inhibition in experiment [1] stood at 1.48%; in experiment [2], 2.56%; in experiment [3] it was 1.47%.

On to `O=C(Nc1ccc(Cl)c(C(F)(F)F)c1)c1ccc(C(=O)Nc2ccc(Cl)c(C(F)(F)F)c2)cc1`, for which the inhibition was -2.43% in experiment [1], 1.08% in experiment [2] and 0.39% in experiment [3].

As for `CS(=O)(=O)c1ccc2c(c1)CCN(CCC1CCC(NC(=O)C(=Cc3ccc(Cl)cc3Cl)c3ccc(-c4ccccc4)cc3)CC1)CC2` (stereo not given), the inhibition is -0.33% in experiment [1], 3.12% in experiment [2] and 3.51% in experiment [3].

On to `CN(C)CCNC(=O)N1CCCN(c2ncnc3cc(-c4ccccc4)sc23)CC1`, for which the inhibition in experiment [1] stood at 8.06%; in experiment [2], 5.39%; in experiment [3] it was 6.1%.

As for `O=C(Nc1ccc(Br)c(Cl)c1)c1cc([N+](=O)[O-])cc2cn[nH]c12`, the inhibition in experiment [1] is -0.11%; in experiment [2] it was -0.77%; in experiment [3] it was 1.08%.

In the case of `CCC(=O)c1cc(C(=O)NCCc2cccc(OC)c2)ccc1OC`, the inhibition in experiment [1] was 12.4%; in experiment [2], 11.3%; in experiment [3] it was 11.3%.

As to `CC(=O)NCCNc1cc(N2CCc3ncnc(Nc4ccc(OCc5c(F)cccc5F)c(Cl)c4)c3C2)ncn1`, the inhibition in experiment [1] is 0.69%; in experiment [2], 1.6%; in experiment [3] it was 1.84%.

With `CC(C)=CC1C(C(=O)n2c(=N)[nH]c3ccccc32)C1(C)C` (stereo not given), the inhibition is 9.13% in experiment [1], 7.8% in experiment [2] and 5.36% in experiment [3].

Regarding `O=C(Nc1ccc(-c2ccc(-c3nc4cc(C(F)(F)F)ccc4[nH]3)s2)cc1)c1ccoc1`, the inhibition is 0.13% in experiment [1], -0.79% in experiment [2] and -1.02% in experiment [3].

With `CCc1nn2c(Nc3ccncc3)cc(C)nc2c1-c1ccccc1`, the inhibition in experiment [1] worked out at 3.36%; in experiment [2] it was 3.33%; in experiment [3] it was 1.85%.

On to `Nc1ncc(-c2ccsc2)c2ccc(-c3cnc[nH]3)cc12`, for which the inhibition in experiment [1] was 1.46%; in experiment [2], 0.14%; in experiment [3], -0.37%.

On to `COc1c(C2CCN(CCN3CCC(CNC(=O)c4ccc(-c5ccc(C#N)cc5)cc4)CC3)CC2)ccc2c1CCCC2`, for which the results for the inhibition in experiment [1], in experiment [2] and in experiment [3] were 3.97%, 8.83% and 8.54%, respectively.

Turning to `COC1(C)Oc2ccc3cccc([N+](=O)[O-])c3c2C1=O` (stereo not given), the inhibition was 0.18% in experiment [1], -0.47% in experiment [2] and -0.75% in experiment [3].

Take `N#Cc1cccc(Nc2ncc3c(-c4cccc(NC(=O)Cc5cccc(Cl)c5)c4)c[nH]c3n2)c1`: the results for the inhibition in experiment [1], in experiment [2] and in experiment [3] were 3.15%, 2.53% and 0.18%, respectively.

Turning to `O=C(NC1CCC(CCN2Cc3ccc(Br)cc3C2)CC1)c1cccc(-c2cccnc2)c1` (stereo not given), the inhibition in experiment [1] is 3.16%; in experiment [2], 4.93%; in experiment [3] it was -1.16%.

In the case of `COc1ccc(-c2cccc(CNC3CCN(CC4Cn5c(=O)ccc6ccc(F)c4c65)CC3)c2)cc1` (stereo not given), the inhibition in experiment [1] is 10.7%; in experiment [2] it was 10%; in experiment [3] it was 8.16%.

`COc1ccc(N2CCN(c3nc(Nc4ccc(NC(C)=O)cc4)nc(N4CCCC4)n3)CC2)cc1`: the inhibition was 0.68% in experiment [1], 1.16% in experiment [2] and 5.96% in experiment [3].

As to `Clc1ccc(-c2cc(-c3csc(NCCN4CCOCC4)n3)on2)c(Cl)c1`, the values for the inhibition in experiment [1], in experiment [2] and in experiment [3] were 12.4%, 9.19% and 10.6%, respectively.

For `CNCCNCc1ccc(-c2cccc(-c3nc4cc(C(F)(F)F)ccc4[nH]3)c2)cc1`, the inhibition in experiment [1] worked out at 3.52%; in experiment [2], 0.66%; in experiment [3] it was 1.45%.

On to `Cc1cc(N(C)CCCN2CCCCC2)nc(Nc2ccc(Cl)cc2)n1`, for which the inhibition in experiment [1] is 0.51%; in experiment [2] it was 2.38%; in experiment [3] it was 2.88%.

For the compound `Cc1cc(C(F)(F)F)cc(-n2ncc(-c3ccc(C(=O)NCc4ccccc4N)cc3)c2N)n1`, the inhibition in experiment [1] was 104%; in experiment [2], 98.5%; in experiment [3], 57.5%.

Take `COC(=O)c1ccc(-c2ccc(C(=O)NCC3CCN(c4nc(N)c5cc(OC)c(OC)cc5n4)CC3)cc2)cc1`: the inhibition came to 4.1% in experiment [1], 4.23% in experiment [2] and 2.11% in experiment [3].

In the case of `O=S(=O)(Nc1ccc2nccc(N3CCNCC3)c2c1)c1ccc2c(Cl)cccc2c1`, the inhibition in experiment [1] is 0.28%; in experiment [2], -0.67%; in experiment [3], -0.37%.

`CCCC1(NC[C@@H](O)[C@H](Cc2ccccc2)NC(=O)c2cc(NCC)cc(N3CCCCS3(=O)=O)c2)CCCC1`: the inhibition is 4.97% in experiment [1], 5.31% in experiment [2] and 3.48% in experiment [3].

Consider `COc1cccc(-c2cc3nc4c(c(NCCCn5ccnc5)n3n2)CCCC4)c1`, for which the inhibition in experiment [1] amounted to 2.73%; in experiment [2], 5.03%; in experiment [3], 2.77%.

With `COc1ccc2c(NN=Cc3ccc(F)cc3)ccnc2c1`, the results for the inhibition in experiment [1], in experiment [2] and in experiment [3] were 1.29%, 2.43% and 1.85%, respectively.

For `COc1ccc(N2C(N)=NC(N)=NC2(C)C)cc1`, the inhibition in experiment [1] was 1.65%; in experiment [2] it was 3.07%; in experiment [3], 2.77%.

Consider `CCOc1c(CNCCCNc2nc3ccccc3[nH]2)cc(I)cc1OC`, for which the inhibition turned out to be 1.59% in experiment [1], 1.56% in experiment [2] and 2.86% in experiment [3].

With `CC(C)COc1ccc(Cl)cc1Cc1nc(-c2nc3ccc(CN4CCCC4)cc3[nH]2)co1`, the inhibition was 2.58% in experiment [1], 3.58% in experiment [2] and 3.07% in experiment [3].

In the case of `Cn1cc(C2CCN(CCCCNC(=O)c3ccc(C(=O)Nc4ccc(C#N)cc4)cc3)CC2)c2ccccc21`, the inhibition in experiment [1] worked out at 9%; in experiment [2], 7.5%; in experiment [3], 7%.

In the case of `c1ccc2[nH]c(-c3ccc(-c4ccc(CN5CCN(c6ccncc6)CC5)cc4)s3)nc2c1`, the inhibition turned out to be 6.21% in experiment [1], 6.05% in experiment [2] and 1.74% in experiment [3].

For `COc1ccc2nccc([C@@H](O)CN3CCC(NCCOc4cccc(C(F)(F)F)c4Cl)CC3)c2c1`, the inhibition in experiment [1] worked out at 11.3%; in experiment [2], 12%; in experiment [3], 6.66%.

With `Cc1ccccc1C1CCN(C2CCC(NC(=O)/C=C/c3cc(F)ccc3F)CC2)CC1` (stereo not given), the inhibition turned out to be 1.51% in experiment [1], 2.73% in experiment [2] and 3.64% in experiment [3].
